TEAD-YAP inh: TEAD-YAP interaction inhibition; HEK-TIYL cells, TEAD-Gal4/YAP UAS-luciferase luminescence; inhibition, % at 9.12 µM; hit rate 1.4% among 640,000; in the data active = inhibition above about 32%;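 also: 0% = median of test compound wells and 100% = reference inhibitor wells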
MITF primary: inhibitors of human MITF | AlphaScreen MITF homodimerization, bead proximity signal | inhibition, % at 2.6 µM | O75030 | hit rate 0.91% among 650,000; in the data active = inhibition above about 50%;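 also: 0% = vehicle wells with protein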
FBW7 activator: human FBW7 E3 ligase activation, primary screen; normalized activity (activation), % at 26.1 µM; hit rate 0.13% among 650,000; AlphaScreen FBW7–phospho-cyclin E peptide binding, activator screen; Q969H0; in the data active = normalized activity above about 1.9%;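 also: purified mutant Fbw7 with reduced substrate affinity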
GPR151 activ: activators of human GPR151; Q8TDV0; PathHunter beta-arrestin GPR151 cells, luminescence; activation, % at 11.2 µM; hit rate 1% among 650,000; AID 1508602; in the data active = activation above about 4.9%;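 also: 0% = median of compound wells and 100% = cells with positive control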
Target sequence (Q8TDV0 whole entry, looked up): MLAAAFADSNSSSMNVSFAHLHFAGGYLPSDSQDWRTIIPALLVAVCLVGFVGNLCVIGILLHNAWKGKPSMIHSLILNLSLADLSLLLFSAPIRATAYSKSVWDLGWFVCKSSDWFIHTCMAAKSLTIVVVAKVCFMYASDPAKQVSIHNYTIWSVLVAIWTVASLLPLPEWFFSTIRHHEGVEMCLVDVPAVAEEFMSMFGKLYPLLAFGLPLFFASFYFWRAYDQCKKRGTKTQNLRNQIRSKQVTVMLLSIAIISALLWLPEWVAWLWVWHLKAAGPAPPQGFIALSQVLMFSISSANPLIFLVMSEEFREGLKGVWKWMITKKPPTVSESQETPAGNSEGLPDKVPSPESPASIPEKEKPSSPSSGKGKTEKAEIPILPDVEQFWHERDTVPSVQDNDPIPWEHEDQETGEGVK
MITF inh conf: human MITF inhibition, confirmation; shares compounds with MITF primary; AlphaScreen MITF homodimerization, biotin/His-MITF beads; inhibition, % at 2.6 µM; hit rate 16% among 4,700;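 active = inhibition above a cutoff derived from the DMSO control wells, cut at about 28% in these data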;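 also: 0% = MITF dimer wells with DMSO only; inhibitors lower the bead chemiluminescence by keeping MITF from dimerizing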
AS interf DR: counter-screen: compounds optically interfering with AlphaScreen; shares compounds with MITF primary; AlphaScreen optical interference counterscreen, cell-free; IC50, µM; hit rate 6% among 480; call rule not given here
AS interf ctr: AlphaScreen optical interference, counter-screen | shares compounds with MITF primary | LysRS AlphaScreen counterscreen, signal interference, triplicate | inhibition, % at 2.6 µM | hit rate 7.6% among 4,700 | AID 1259376;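 active = inhibition above a cutoff derived from the DMSO control wells, cut at about 30% in these data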
Numbers without * were called inactive; · = no result given. Compounds with a hit are over-represented: about 3.4% of the library has one in this group of screens.

SMILES	TEAD-YAP inh	MITF primary	FBW7 activator	GPR151 activ	MITF inh conf	AS interf ctr	others
CCC(=O)c1ccccc1OCCN1CCN(Cc2ccccc2)CC1	14.2	65.7*	0.1	0.7	6.9	2.8
COc1ccc(N2CC(C(=O)Nc3sc4c(c3C#N)CCCC4)CC2=O)cc1 (stereo not drawn)	4.1	-2.0	-0.3	-0.8	·	·
COCCn1c(=S)[nH]c2cc(C(=O)Nc3ccccn3)ccc2c1=O	-15.2	76.8*	-0.1	-1.4	-22.5	-2.0
Fc1cccc(CN2CCN(Cc3cccnc3)CC2)c1	-1.0	84.7*	0.1	1.3	10.1	15.7
CCN1CCN(Cc2ccc(NC(=O)Nc3ccc(OC)cc3)cc2)CC1	-33.2	22.0	0.7	3.1	·	·
O=C1NC(c2ccc(O)cc2)C(C(=O)c2ccc(F)cc2)C(O)(C(F)(F)F)N1 (stereo not drawn)	-3.0	13.9	0.0	-1.0	·	·
O=C(CCN1CCc2ccccc2C1)c1ccc2c(c1)OCCO2	10.3	0.3	-0.1	0.3	·	·
CC1=CSC2=NC(=O)/C(=C/c3cc(C)n(-c4cccc(F)c4)c3C)C(=N)N12	-39.0	23.7	0.0	-1.6	·	·
O=C(NCc1ccco1)C1CCN(Cc2cccc(Cl)c2Cl)CC1	5.6	51.0*	0.2	-0.2	-1.2	-2.0
CC1(C)CC(=O)C=C(NNC(=O)c2ccc(O)cc2)C1	3.9	-16.0	0.0	0.3	·	·
O=C(Nc1ccc(NC(=O)c2cccs2)cc1)c1ccco1	-46.5	75.9*	0.0	-2.6	-3.1	-4.3
CCC(=O)Nc1c(C)nn(-c2ccc(C)c(C)c2)c1C	-26.9	-1.5	0.0	-0.7	·	·
COc1cccc(C2C(C#N)=C(N)Oc3cc(N)ccc32)c1OC (stereo not drawn)	2.4	16.5	0.1	0.6	·	·
CCC(=O)Nc1ccccc1C(=O)OCC(=O)c1cccc([N+](=O)[O-])c1	-2.8	55.5*	0.3	-0.1	-0.7	-7.5
COC(=O)C(C)CN1CCN(Cc2ccccc2)CC1 (stereo not drawn)	-4.5	78.5*	-0.3	-0.1	23.9	-3.2
Cc1sc2ncn(CC(=O)NCC(=O)N3CCN(C)CC3)c(=O)c2c1C	3.3	8.1	0.1	-1.5	·	·
CCOC(=O)CCNCc1cccs1	2.8	-1.6	0.1	-0.5	·	·
Cc1cc(C)nc(NC(=O)/C=C/c2ccc([N+](=O)[O-])cc2)c1	2.5	-19.4	0.1	1.6	·	·
Cc1[nH]ncc1-c1ccc(NC(=O)C2COc3ccc(F)cc3C2)c(N(C)CCN(C)C)c1 (stereo not drawn)	-0.4	6.3	-0.2	-0.9	·	·
O=C(c1cccc(F)c1)N1CCN(Cc2ccccn2)CC1	-5.2	43.2	-0.2	1.4	·	·
O=C(CNCc1ccc(Cl)cc1)Nc1ccccc1N1CCOCC1	-1.5	61.0*	-0.1	-0.3	4.6	11.5
Cc1ccc(C)c(NC(=O)CN(C)S(=O)(=O)c2cnc[nH]2)c1	0.6	4.0	0.1	0.0	·	·
CN(C)c1ccc(NC(=O)CSc2ncccc2C(=O)O)cc1	31.6	64.3*	-0.1	0.9	74.6*	22.4	AS interf DR=>6.48
Cc1nc(NCCCN2CCOCC2)c2cc(-c3ccccc3)sc2n1	-13.2	55.2*	0.0	-0.4	6.1	6.4
COc1ccc(Nc2c3c(nc4ccccc24)CCC3)cc1	18.1	14.7	0.9	0.7	·	·
SMILES	TEAD-YAP inh	MITF primary	FBW7 activator	GPR151 activ	MITF inh conf	AS interf ctr	others
COC(=O)c1ccc(=O)c2nc3/c(=C/O)c(O)cc(=O)c3[nH]c12	-5.5	76.8*	0.2	0.4	85.6*	-7.6
Cc1ccc(O)c(NC(=S)NC(=O)/C=C/c2ccco2)c1	14.8	62.0*	-0.2	0.1	29.6*	29.4	AS interf DR=>6.48
COc1ccc(CNC(=O)N2CCC(c3nc4ccncc4c(=O)[nH]3)C2)cc1 (stereo not drawn)	-2.1	-10.2	0.3	1.3	·	·
COC(=O)C1=C(C)N=c2s/c(=C\c3ccc(Cl)cc3Cl)c(=O)n2C1c1ccc(OC)cc1 (stereo not drawn)	7.0	-13.6	0.0	-0.4	·	·
CN(C)CCNCC(=O)Nc1ccc(CN2CCCCC2)cc1	3.5	94.5*	-0.1	-0.1	9.0	16.3
COCCn1nnnc1CN1CCSCC1	14.3	55.8*	1.4	1.7	6.7	10.5
Nc1cc(Oc2ccc(O)c(N)c2)ccc1O	-0.4	110.9*	-0.9	3.0	117.2*	78.1*
COc1ccc(C2SCC(C(=O)O)N2C(C)=O)cc1OC (stereo not drawn)	-2.1	50.6*	0.0	-0.1	10.5	14.4
COc1cccc(C2=NOC(C(=O)Nc3ccc(C#N)cc3)C2)c1 (stereo not drawn)	-2.6	-29.8	0.5	-0.4	·	·
CC(=O)c1ccc(C(=O)Nc2nc(-c3cccc4ccccc34)cs2)cc1	11.5	5.7	0.0	1.3	·	·
CN(c1cccc(NS(=O)(=O)c2ccc([N+](=O)[O-])cc2)c1)S(C)(=O)=O	12.6	50.8*	0.1	-1.7	33.9*	7.2	AS interf DR=>6.48
CC1CCCC(N2CCN(C(=O)c3cccc(Cl)c3)CC2)C1 (stereo not drawn)	-3.8	50.9*	0.0	1.0	-3.3	-1.7
CCc1ccc(CN2CCN(Cc3cccnc3)CC2)cc1	-0.9	76.6*	0.0	-0.4	1.6	-1.4
CCN(CC(=O)Nc1ccc(NC(C)=O)cc1)CC(=O)Nc1ccc(Cl)c(Cl)c1	-7.0	93.5*	-0.3	-2.0	11.3	13.7
COc1ccc(CCNc2nc(Nc3ccc(C(F)(F)F)cc3)nc3nc[nH]c23)cc1	9.0	5.0	0.1	-0.9	·	·
CC(=O)c1ccc(S(=O)(=O)N(CCCO)Cc2cc3cc(C)c(C)cc3[nH]c2=O)cc1	-3.4	73.5*	-0.2	-1.0	5.3	12.8
CCOc1ccccc1NS(=O)(=O)c1ccc2c(c1)OCCCO2	-0.1	57.0*	0.0	2.3	-4.8	-5.5
Cc1c(C(=O)N2CCN(c3ccc(-c4ccccn4)nn3)CC2)cnn1-c1ccccc1	-4.5	75.0*	-1.3	1.0	96.0*	100.6*
COc1ccc(C(C)=O)c(OC(=O)c2ccccc2I)c1	2.9	2.0	0.0	1.1	·	·
CCOC(=O)c1c(NC(=O)c2nn(C)cc2Cl)sc2c1CCCC2	6.9	93.1*	0.4	-0.6	3.0	-2.5
COc1ccc(S(=O)(=O)N2CCC(N3CCN(c4ccccc4OC)CC3)CC2)cc1	0.8	88.7*	0.8	-1.1	3.0	13.3
CCCNc1nc(NC2CCN(Cc3ccccc3)CC2)nc2nc[nH]c12	4.2	8.5	0.3	-2.2	·	·
Cn1c(SCC#N)nnc1-c1cnccn1	-0.9	68.6*	-0.3	0.5	9.7	18.5

Compound activity as filed in PubChem BioAssay.
